Laboratory results as given in PubChem BioAssay AID1259417 (TB Discovery Research, Infectious Disease Research Institute, 2018).
Screen size: about 1,100 compounds; about 760 (69%) were called active. How the calls were made is not given here. The set was probably picked from earlier hits. This is one part of the list.

Assay: M. tuberculosis growth inhibition, HTS (AID 1259417);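 further: bacteria grown with compound for 5 days at 37 °C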
Settings: stronger effect = higher value, concentration not given here
[1] = M. tuberculosis DsRed fluorescence growth inhibition
[2] = M. tuberculosis growth inhibition

| Compound | inhibition [1] | inhibition [2] [%] |
| --- | --- | --- |
| Cc1nc2cc(C(=O)OCC(=O)NC34CC5CC(CC(C5)C3)C4)ccc2n1-c1ccccc1 | -4.71% (inactive) | -17.2 |
| CCOC(=O)COc1ccc2c(=O)c(Oc3cnn(-c4ccccc4)c3)c(C)oc2c1 | 79% (active) | 94.4 |
| O=C(NC12CC3CC(CC(C3)C1)C2)N1CCN(c2cccc(C(F)(F)F)c2)CC1 | 100% (active) | 94.4 |
| COC(=O)C(CC(=O)c1ccc(Br)cc1)n1ccnc1 (centres undefined) | 100% (active) | 100 |
| O=C(Nc1nnc(-c2ccco2)o1)c1ccc(Oc2ccccc2)cc1 | 70.2% (active) | 86.6 |
| COc1ccc(OCC(=O)Nc2ccc(I)cc2C)cc1 | 22% (active) | 56.8 |
| CCCC1(O)CC(c2ccc(Cl)cc2)NC(c2ccc(Cl)cc2)C1C (centres undefined) | 8.53% (inactive) | -21.7 |
| CCn1nnc(NC(=O)COc2ccc(C3CCCCC3)cc2)n1 | 37% (active) | 86.6 |
| O=C1c2cccc3cccc(c23)C(=O)N1CC1CCN(CC(O)COc2ccc3ccccc3c2)CC1 (centres undefined) | 37.2% (active) | 31.4 |
| Cc1ccc(-n2cc(-c3ccccc3)c3c(NCc4cccnc4)ncnc32)cc1 | 19.7% (inactive) | -7.61 |
| Cc1cc(Nc2ccc(C)c(C)c2)n2ncc(-c3ccccc3)c2n1 | 5.96% (active) | 38.3 |
| COc1ccc(SN=C2C(C)=CC(=O)C=C2C)cc1 | 5.38% (inactive) | 20 |
| Cc1cc(C(=O)Oc2ccc(Cc3ccccc3)cc2)ccc1[N+](=O)[O-] | 41.1% (active) | 39.3 |
| Clc1ccc(OCCCCCn2ccnc2)c(Cl)c1 | 100% (active) | 99.3 |
| Cc1cc(C2N=C(N)Nc3nc4ccccc4n32)c(C)n1-c1ccccc1Cl (centres undefined) | -7.08% (inactive) | -25.2 |
| COC(=O)COc1ccc2c(=O)c(-c3ccccc3Cl)c(C)oc2c1 | 74.9% (active) | 95.5 |
| Cc1ccc2sc(N(CCCn3ccnc3)C(=O)c3cccs3)nc2c1C | 98.3% (active) | 99.1 |
| Cc1nc2ccc(C(=O)OCc3nnc(-c4ccccc4)o3)cc2nc1C | -4.41% (inactive) | 0.442 |
| CCOC(=O)c1cc(-c2csc(COc3ccc(Cl)cc3)n2)on1 | 100% (active) | 99.5 |

| Compound | inhibition [1] | inhibition [2] [%] |
| --- | --- | --- |
| CCn1ccnc1CN(C)Cc1cn(-c2cccc(C)c2)nc1-c1cccc(F)c1 | 18.2% (inactive) | 15.5 |
| COC(=O)CSc1ncnc2c1nnn2Cc1ccc(F)cc1 | 99.8% (active) | 99.8 |
| CCOC(=O)Cn1cc(C=C(C#N)c2nc3ccc(OC)cc3[nH]2)c2ccccc21 | -3.18% (inactive) | 0.813 |
| N=c1sc(/C=C2\C=Nc3ccccc32)c(O)n1-c1nccs1 | 97.2% (active) | 94.9 |
| CCOC(=O)c1c(NC(=O)COc2ccc(C(C)C)cc2)sc2c1CCC2 | 44.6% (active) | 99.6 |
| CCOC(=O)COc1ccc(-c2ccc(C)cc2)cc1 | 24.3% (active) | 81.2 |
| Oc1ccc(Br)cc1-c1nc(-c2cccs2)c(-c2cccs2)[nH]1 | 1.19% (inactive) | -11.5 |
| O=C1c2ccccc2C(=O)N1CCCCN(C(=O)c1cc([N+](=O)[O-])cc([N+](=O)[O-])c1)c1ccc(Cl)cc1 | 97.2% (active) | 92.5 |
| O=C(OCn1nnc2ccccc2c1=O)c1cccs1 | 42.4% (active) | 57.1 |
| CCn1ccnc1CN(C)Cc1cn(-c2ccc(C)cc2)nc1-c1cccc(C)c1 | 14.8% (inactive) | 8.21 |
| CCOC(=O)c1c(NC(=O)C2COc3ccccc3O2)sc2c1CC(C)(C)NC2(C)C (centres undefined) | 29.1% (inactive) | -2.75 |
| CCCOc1ccccc1-c1nc(SCC(=O)OCC)n[nH]1 | 2.36% (active) | 37.9 |
| c1ccc(CC2CCN(c3nc4ccccc4n4cnnc34)CC2)cc1 | 57.6% (active) | 39.3 |
| Cc1ccc(C2CC(C(F)(F)F)n3nc(C(=O)NCc4ccco4)cc3N2)cc1 (centres undefined) | 80% (active) | 76.1 |
| NC(=O)c1c(NC(=O)c2cccc(F)c2)sc2c1CCC2 | -2.04% (inactive) | -14.1 |
| Cc1cc(C)c2nc(NNC(=O)c3cc4ccccc4oc3=O)sc2c1 | 46.2% (active) | 86.5 |
| CCc1ccc(/C=c2\s/c(=C/C(=O)C(C)(C)C)[nH]c2=O)cc1 | 99.8% (active) | 99.5 |
| Cc1ccc(C(=O)NCCC2=CCCCC2)cc1I | 81.3% (active) | 52.7 |
| O=C(CC12CC3CC(CC(C3)C1)C2)Nc1cccc(C(F)(F)F)c1 | 97.7% (active) | 85.6 |

| Compound | inhibition [1] | inhibition [2] [%] |
| --- | --- | --- |
| O=C(CSc1ccc(Br)cc1)Nc1cccc(Cl)c1 | 7.93% (inactive) | 16.8 |
| Cc1ccc(-c2csc(NC(=O)C[n+]3cc(-c4ccc(C)cc4)n4c3CCC4)n2)cc1 | 13.7% (inactive) | 7.92 |
| COC(=O)CSc1ccc2c(N)c(C(=O)OC)sc2c1 | 43.5% (active) | 77.1 |
| COc1ccccc1-c1coc2cc(OCC(=O)OC3CCCCC3)ccc2c1=O | 40.7% (active) | 66.9 |
| COC(=O)COc1ccc(-c2ccccc2)cc1 | 48.7% (active) | 85.1 |
| Cc1ccc2nc(NCc3ccccc3)[nH]c2c1 | 43% (active) | 23.1 |
| N#Cc1cc2c(nc1SCC(=O)OCc1ccccc1)CCC2 | 99.7% (active) | 99.7 |
| O=C(NCCC12CC3CC(CC(C3)C1)C2)c1ccc(Br)cc1 | 98.8% (active) | 94.1 |
| CCOC(=O)CSc1nnc(-c2ccc(Cl)cc2Cl)o1 | 78.6% (active) | 85.5 |
| CN(c1ccccc1)c1nc(N2CCCC2)nc(-n2ccnc2)n1 | 57.3% (active) | 34.7 |
| COC(=O)COc1ccc2c(=O)c(Oc3ccccc3)c(C)oc2c1 | 77.7% (active) | 88.9 |
| O=C(Nc1nnc(-c2ccc3c(c2)CCCC3)o1)c1ccccc1F | 49% (active) | 79.6 |
| COC(=O)c1ccc2nc(C)cc(Nc3ccc(OCc4ccccc4)cc3)c2c1 | 92.1% (active) | 99.7 |
| CSc1cccc(-c2nnc(NC(=O)c3ccc([N+](=O)[O-])s3)o2)c1 | 13% (active) | 56.8 |
| C=CCc1cc(C)ccc1OCCCCn1ccnc1 | 99.4% (active) | 100 |
| Fc1ccc(Nc2nc(-c3ccccn3)cs2)cc1 | 93.9% (active) | 94.1 |
| NC(=O)c1c(NC(=O)c2ccc([N+](=O)[O-])s2)sc2c1CCN(Cc1ccccc1)C2 | 25.9% (inactive) | 2.21 |
| COC(=O)c1ccc(NC(=O)CSc2nnc(Cc3ccc(OC)cc3)o2)cc1 | 18.7% (active) | 53.1 |
| CCOC(=O)CSc1nnc(-c2cc(OC)c(OC)c(OC)c2)o1 | 85.2% (active) | 90.4 |
